Results taken from PubChem BioAssay.
Results filed as inconclusive are left out. Activity calls are given as the source filed them.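 How the source made its calls, unless noted: active means inhibition above the screen-wide mean plus 3 SD, about 51%; inactive means the rest.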

What was measured:
[1] = yeast TOR pathway RPL19A-GFP modulators, primary screen, cell-based, S. cerevisiae, multiplex flow cytometry (AID 1862; in the data active means percent of DMSO control GFP below about 86%;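 further: lower values mimic rapamycin by blocking the RPL19A rise seen in DMSO cells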); settings: S. cerevisiae RPL19A-GFP strain, flow cytometry fluorescence, 3 h; at 10 µM; stronger effect = lower value
[2] = modulators of MEP2-GFP levels in yeast, primary screen, S. cerevisiae, multiplex flow cytometry (AID 1867;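 active means GFP response, as percent of the DMSO control, above the screen-wide mean plus 3 SD, about 139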;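 further: median GFP channel fluorescence of barcode-gated MEP2-GFP cells measured by flow cytometry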); settings: S. cerevisiae MEP2-GFP strain, 3 h, at 10 µM, stronger effect = higher value, 100% means same as DMSO wells
[3] = modulators of CIT2-GFP expression in yeast, primary screen, S. cerevisiae, GFP fusion, multiplex flow cytometry (AID 1870;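 active means percent response above a set limit, the screen-wide mean plus 3 SD, cut at about 130% in these data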;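 further: barcoded CIT2-GFP strain pooled with four other GFP strains with rapamycin as positive control; median GFP fluorescence per well over plate mean of DMSO wells so 100% = DMSO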); settings: 3 h, at 10 µM, stronger effect = higher value
[4] = modulators of LAP4-GFP expression in yeast, primary screen, S. cerevisiae, multiplex flow cytometry (AID 1873;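 active means GFP signal, as percent of the solvent control, above the screen mean plus 3 SD, about 149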); settings: 3 h, at 10 µM, stronger effect = higher value
[5] = modulators of AGP1-GFP expression in yeast TOR pathway, primary screen, cell-based, multiplex flow cytometry, S. cerevisiae (AID 1887;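 active means GFP signal above the screen-wide mean plus 3 SD, that is over about 124.5% of the solvent control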;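 further: AGP1-GFP fusion strain of S. cerevisiae within a five-strain barcoded multiplex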); settings: 3 h, at 10 µM, stronger effect = higher value
[6] = inhibitors of CD8+ T cell-vesicle binding, pilot screen, LFA-1/ICAM-1 modulator project, MLPCN validation set, flow cytometry (AID 2523;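 active means response below a set limit, under 55% cells CD8-positive and vesicle-bound, and CD8 cells' 90th-percentile brightness under 279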;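 on vesicle binding response: mean PE anti-B7-1 fluorescence of CD8+ cells relative to row control; 100% = QL9-loaded vesicles with DMSO vehicle in the same plate row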); settings: 2C mouse CD8+ T cells, at 7 µM, stronger effect = lower value; double positive events: measured here: CD8+/vesicle+ event percentage
[7] = molecular target: Integrin beta-1 (Homo sapiens) + Integrin alpha-4 (Homo sapiens) (UniProt P13612+P05556); experiment: inhibition of HUTS-21 binding to VLA-4, pilot screen, VLA-4 allosteric modulator project, U937 cells, HUTS-21 mAb, flow cytometry, validation set (AID 2674;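 active means inhibition above 50%, about 3 SD of the validation set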;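 further: antibody binding induced by the VLA-4 ligand LDV present at three times its Kd; 0% = LDV ligand with antibody and no compound and 100% = antibody without LDV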); settings: HUTS-21 LIBS mAb binding, at 6.7 µM, stronger effect = higher value, binding induced by LDV ligand
Chain of Integrin beta-1 (Homo sapiens) + Integrin alpha-4 (Homo sapiens) (P05556 whole entry, looked up): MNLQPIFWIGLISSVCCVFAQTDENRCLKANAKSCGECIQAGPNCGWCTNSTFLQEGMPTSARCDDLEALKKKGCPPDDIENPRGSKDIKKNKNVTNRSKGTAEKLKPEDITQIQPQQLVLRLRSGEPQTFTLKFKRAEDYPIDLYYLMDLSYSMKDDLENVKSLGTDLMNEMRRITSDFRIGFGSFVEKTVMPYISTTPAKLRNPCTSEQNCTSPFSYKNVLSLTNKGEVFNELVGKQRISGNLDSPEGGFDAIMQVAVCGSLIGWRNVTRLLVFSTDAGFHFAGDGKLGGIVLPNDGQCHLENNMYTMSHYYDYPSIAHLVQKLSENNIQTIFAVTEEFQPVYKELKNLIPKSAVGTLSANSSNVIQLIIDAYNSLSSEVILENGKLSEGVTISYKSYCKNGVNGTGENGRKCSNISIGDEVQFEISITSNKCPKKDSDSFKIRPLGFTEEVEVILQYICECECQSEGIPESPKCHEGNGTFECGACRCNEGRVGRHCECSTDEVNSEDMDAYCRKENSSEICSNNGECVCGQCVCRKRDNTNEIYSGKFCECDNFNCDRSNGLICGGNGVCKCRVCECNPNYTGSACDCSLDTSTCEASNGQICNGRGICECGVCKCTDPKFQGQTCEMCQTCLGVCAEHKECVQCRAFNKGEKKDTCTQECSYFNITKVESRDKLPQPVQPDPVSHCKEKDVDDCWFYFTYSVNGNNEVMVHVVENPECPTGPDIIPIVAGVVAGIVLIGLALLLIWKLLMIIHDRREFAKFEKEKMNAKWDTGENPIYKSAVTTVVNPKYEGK
Chain of Integrin beta-1 (Homo sapiens) + Integrin alpha-4 (Homo sapiens) (P13612 whole entry, looked up): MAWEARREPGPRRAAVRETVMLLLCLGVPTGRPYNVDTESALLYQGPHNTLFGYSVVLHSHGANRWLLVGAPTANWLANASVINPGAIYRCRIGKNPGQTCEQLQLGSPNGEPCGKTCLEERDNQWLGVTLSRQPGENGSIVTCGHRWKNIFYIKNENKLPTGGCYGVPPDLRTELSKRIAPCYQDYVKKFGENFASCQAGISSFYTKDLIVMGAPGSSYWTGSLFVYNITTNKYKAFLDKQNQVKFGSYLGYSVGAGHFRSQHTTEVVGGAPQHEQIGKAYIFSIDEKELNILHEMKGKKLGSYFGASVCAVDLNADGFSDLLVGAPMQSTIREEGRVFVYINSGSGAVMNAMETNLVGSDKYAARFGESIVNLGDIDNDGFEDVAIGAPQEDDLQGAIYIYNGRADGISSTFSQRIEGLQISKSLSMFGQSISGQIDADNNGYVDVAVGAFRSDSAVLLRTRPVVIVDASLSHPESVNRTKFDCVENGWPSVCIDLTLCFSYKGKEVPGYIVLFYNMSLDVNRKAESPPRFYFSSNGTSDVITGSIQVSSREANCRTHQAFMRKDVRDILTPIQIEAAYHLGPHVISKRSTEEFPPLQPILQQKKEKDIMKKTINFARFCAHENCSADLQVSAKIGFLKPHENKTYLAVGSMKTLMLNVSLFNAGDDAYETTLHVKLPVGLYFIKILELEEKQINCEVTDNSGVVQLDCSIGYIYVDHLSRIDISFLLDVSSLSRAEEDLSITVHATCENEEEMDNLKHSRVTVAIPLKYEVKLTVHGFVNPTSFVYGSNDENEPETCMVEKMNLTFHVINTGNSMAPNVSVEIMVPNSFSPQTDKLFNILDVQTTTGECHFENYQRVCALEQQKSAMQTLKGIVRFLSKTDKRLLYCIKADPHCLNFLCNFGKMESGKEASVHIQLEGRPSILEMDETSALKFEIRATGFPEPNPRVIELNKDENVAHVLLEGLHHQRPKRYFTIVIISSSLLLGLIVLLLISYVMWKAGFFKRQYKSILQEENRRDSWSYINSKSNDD

[8] = superoxide lowering in aged yeast cells, pilot screen, validation compound set (AID 2706;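 active means superoxide response below 65% of plate, a cut near 3 SD across the whole screen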;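 further: yeast exposed to compound for one week at 30 degrees C before staining; 100% = mean of all compound wells on the same plate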); settings: S. cerevisiae aging, superoxide DHE fluorescence; at 10 µM; stronger effect = lower value
[9] = molecular target: Beta-adrenergic receptor kinase 1 (Homo sapiens) (UniProt P25098); experiment: GRK2 binders displacing RNA aptamer, biochemical, validation, human GRK2, bead flow cytometry (AID 488806;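 active means aptamer binding inhibition above 30%, about 3 SD of noise from non-fluorescent compounds; inactive means inhibition at or below 30%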); settings: bead-bound GRK2, FAM-aptamer displacement, at 10 µM, stronger effect = higher value
Chain of Beta-adrenergic receptor kinase 1 (Homo sapiens) (P25098 whole entry, looked up): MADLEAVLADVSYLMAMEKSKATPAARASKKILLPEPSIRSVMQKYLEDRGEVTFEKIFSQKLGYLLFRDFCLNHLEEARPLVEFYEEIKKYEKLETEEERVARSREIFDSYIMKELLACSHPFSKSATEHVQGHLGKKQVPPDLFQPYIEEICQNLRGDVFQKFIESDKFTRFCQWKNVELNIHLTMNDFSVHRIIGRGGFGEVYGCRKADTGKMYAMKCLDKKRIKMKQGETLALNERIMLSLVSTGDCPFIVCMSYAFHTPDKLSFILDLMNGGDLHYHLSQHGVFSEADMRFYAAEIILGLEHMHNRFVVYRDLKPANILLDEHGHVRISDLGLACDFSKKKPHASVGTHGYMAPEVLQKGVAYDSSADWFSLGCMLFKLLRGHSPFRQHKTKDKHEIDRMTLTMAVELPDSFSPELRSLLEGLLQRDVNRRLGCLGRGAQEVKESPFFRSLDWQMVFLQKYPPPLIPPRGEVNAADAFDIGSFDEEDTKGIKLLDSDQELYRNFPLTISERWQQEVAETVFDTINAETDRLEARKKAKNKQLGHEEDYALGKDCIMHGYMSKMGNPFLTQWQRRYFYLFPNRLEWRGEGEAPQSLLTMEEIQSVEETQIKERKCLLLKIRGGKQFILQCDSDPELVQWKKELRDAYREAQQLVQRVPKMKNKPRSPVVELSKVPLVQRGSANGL

[10] = molecular target: Beta-2 adrenergic receptor (Homo sapiens) (UniProt P07550); experiment: beta2AR agonists driving receptor internalization, pilot screen, cell-based, FAP fluorogen, flow cytometry, validation set (AID 504459;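 active means percent response above 42, roughly 3 SD of non-fluorescent test compounds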;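 further: agonist-driven loss of surface beta2AR via internalization measured by FAP dye flow cytometry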); settings: Am2.2-beta2AR cells, FAP surface receptor flow cytometry; at 10 µM; stronger effect = higher value
Chain of Beta-2 adrenergic receptor (Homo sapiens) (P07550 whole entry, looked up): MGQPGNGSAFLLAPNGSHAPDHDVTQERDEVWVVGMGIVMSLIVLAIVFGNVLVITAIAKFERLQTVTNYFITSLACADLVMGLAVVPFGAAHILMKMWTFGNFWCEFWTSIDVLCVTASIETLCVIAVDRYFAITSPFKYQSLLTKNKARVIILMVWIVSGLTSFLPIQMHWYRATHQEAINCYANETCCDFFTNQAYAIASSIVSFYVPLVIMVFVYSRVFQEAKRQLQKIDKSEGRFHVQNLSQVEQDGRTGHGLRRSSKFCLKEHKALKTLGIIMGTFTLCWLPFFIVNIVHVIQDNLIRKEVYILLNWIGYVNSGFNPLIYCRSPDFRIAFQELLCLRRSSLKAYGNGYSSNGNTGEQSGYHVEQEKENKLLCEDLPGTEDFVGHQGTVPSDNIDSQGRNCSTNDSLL

[11] = molecular target: AP-2 complex subunit beta (Homo sapiens) (UniProt P63010); experiment: inhibitors of arrestin peptide binding to AP2, pilot screen, biochemical, validation set, GST-AP2 beads, flow cytometry (AID 504541;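 active means inhibition above 54%, about 3 SD of non-fluorescent compounds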;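 further: AP2 carries R879A mutation and is captured from E. coli lysate; bead-bound FITC arrestin peptide fluorescence measuring arrestin peptide binding to AP2; 0% = DMSO wells and 100% = excess unlabeled arrestin peptide control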); settings: FITC arrestin peptide, at 10 µM, stronger effect = higher value, AP2 beta2 appendage fragment, R879A mutant
Chain of AP-2 complex subunit beta (Homo sapiens) (P63010 whole entry, looked up, the tested form may be a part, one chain of several): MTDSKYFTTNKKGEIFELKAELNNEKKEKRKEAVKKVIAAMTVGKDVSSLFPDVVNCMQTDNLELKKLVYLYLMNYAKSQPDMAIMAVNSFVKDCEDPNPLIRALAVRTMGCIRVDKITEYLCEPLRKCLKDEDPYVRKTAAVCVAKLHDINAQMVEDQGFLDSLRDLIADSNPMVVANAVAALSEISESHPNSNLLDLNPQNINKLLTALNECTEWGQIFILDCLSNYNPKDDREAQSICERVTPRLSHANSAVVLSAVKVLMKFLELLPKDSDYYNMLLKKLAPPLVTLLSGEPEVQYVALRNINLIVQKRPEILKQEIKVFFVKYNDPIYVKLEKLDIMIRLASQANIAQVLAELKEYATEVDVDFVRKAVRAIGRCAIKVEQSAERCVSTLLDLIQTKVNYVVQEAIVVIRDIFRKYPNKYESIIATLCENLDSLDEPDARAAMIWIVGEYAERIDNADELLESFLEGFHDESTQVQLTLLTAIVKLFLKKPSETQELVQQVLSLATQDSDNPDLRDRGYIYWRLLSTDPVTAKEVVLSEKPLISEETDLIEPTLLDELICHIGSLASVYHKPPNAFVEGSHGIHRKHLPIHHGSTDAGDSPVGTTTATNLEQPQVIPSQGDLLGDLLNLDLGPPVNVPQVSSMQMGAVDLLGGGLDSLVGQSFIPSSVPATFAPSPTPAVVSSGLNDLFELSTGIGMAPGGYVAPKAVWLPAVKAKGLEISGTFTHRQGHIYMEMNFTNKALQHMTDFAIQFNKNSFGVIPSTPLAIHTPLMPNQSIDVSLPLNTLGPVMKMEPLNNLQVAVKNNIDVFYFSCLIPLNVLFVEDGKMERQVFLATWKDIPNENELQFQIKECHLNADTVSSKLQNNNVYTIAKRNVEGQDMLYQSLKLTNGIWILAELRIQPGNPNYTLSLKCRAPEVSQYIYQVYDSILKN

[12] = yeast V-ATPase proton transport modulators, S. cerevisiae, pHLuorin, HTS validation (AID 504600; in the data active means response above about 15%;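 further: plate controls were DMSO for no effect and reference compound for full effect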); settings: S. cerevisiae pHLuorin cytosolic pH, at 10 µM, stronger effect = higher value
[13] = test system: anti-desmoglein-3 scFv antibody binding to human DSG3; experiment: inhibitors of anti-DSG3 scFv binding to DSG3, pilot screen, biochemical, validation compound set, bead-based, flow cytometry (AID 588368;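 active means binding below the plate cutoff, the plate median minus 3 SD, with a reading above zero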;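 further: signal is the median channel fluorescence of bead-bound GFP antibody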); settings: Protein G beads, DSG3-Fc, scFv-GFP binding, at 10 µM, stronger effect = lower value
[14] = inhibitors of fungal efflux pumps CDR1, CDR2, MDR1, pilot screen, validation compound set, multiplex, phenotypic (AID 588506;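 active means efflux inhibition above 0.42, the validation set average plus 4 SD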;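 further: Nile Red retained in cells so higher fluorescence means more efflux inhibition; 0 = negative control wells and 1 = enniatin B 25 µM full block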); settings: S. cerevisiae pump-expressing triplex, Nile Red efflux flow cytometry; at 10 µM; stronger effect = higher value; the pumps come from Candida albicans
[15] = molecular target: ATP-binding cassette sub-family B member 6 (Homo sapiens) (UniProt Q9NP58); experiment: ABCB6 transporter inhibitors, pilot screen, K562-ABCB6 cells, flow cytometry, validation set (AID 588550); settings: K562-ABCB6 porphyrin accumulation, 1 h, at 10 µM, stronger effect = higher value;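 further: 0% = DMSO wells and 100% = benzethonium chloride 70 µM positive control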
Chain of ATP-binding cassette sub-family B member 6 (Homo sapiens) (Q9NP58 whole entry, looked up): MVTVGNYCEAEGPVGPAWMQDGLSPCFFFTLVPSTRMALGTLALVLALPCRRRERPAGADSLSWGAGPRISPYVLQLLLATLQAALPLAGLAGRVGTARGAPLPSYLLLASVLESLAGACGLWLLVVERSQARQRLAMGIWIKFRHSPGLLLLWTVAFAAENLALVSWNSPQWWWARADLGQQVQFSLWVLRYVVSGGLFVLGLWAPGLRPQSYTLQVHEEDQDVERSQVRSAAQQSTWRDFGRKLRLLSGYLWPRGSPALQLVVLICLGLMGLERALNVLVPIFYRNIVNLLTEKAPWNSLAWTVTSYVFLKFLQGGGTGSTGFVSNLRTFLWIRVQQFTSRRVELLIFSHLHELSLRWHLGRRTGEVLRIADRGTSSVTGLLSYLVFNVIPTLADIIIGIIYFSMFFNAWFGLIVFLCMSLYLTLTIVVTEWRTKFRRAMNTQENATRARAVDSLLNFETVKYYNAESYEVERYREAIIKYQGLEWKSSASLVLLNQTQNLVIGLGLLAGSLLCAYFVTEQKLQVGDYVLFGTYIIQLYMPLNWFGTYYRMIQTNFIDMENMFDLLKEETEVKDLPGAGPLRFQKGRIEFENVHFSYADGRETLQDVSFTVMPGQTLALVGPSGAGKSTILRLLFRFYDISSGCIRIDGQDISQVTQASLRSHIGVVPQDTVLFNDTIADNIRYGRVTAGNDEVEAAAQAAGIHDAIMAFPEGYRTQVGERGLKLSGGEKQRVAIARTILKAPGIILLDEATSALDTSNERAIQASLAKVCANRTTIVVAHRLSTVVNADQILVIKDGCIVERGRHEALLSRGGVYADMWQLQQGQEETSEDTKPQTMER

[16] = promoters of myeloid differentiation in arrested cells, primary screen, cell-based, GFP/MAC1 double positive, flow cytometry, validation set (AID 588685;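 active means differentiation response of at least 50%, scaled between solvent and reference control, from cells with both markers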;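 further: compound exposure lasts four days before antibody staining and flow analysis; 0% = DMSO wells and 100% = 5 µM fulvestrant positive control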); settings: ER-HoxA9 marrow cells, stronger effect = higher value, normalized: vehicle 0, fulvestrant 100

Row | Structure (SMILES) | percent of DMSO control GFP [1] | GFP response vs DMSO [2] | percent response of DMSO control [3] | GFP response vs DMSO [4] | GFP response, % of DMSO [5] | double positive events [6] | vesicle binding response [6] | inhibition [7] | superoxide response (% of plate) [8] | aptamer binding inhibition [9] | response [10] | inhibition [11] | response [12] | binding (% of control) [13] | efflux inhibition (fraction of control) [14] | inhibition [15] | differentiation response [16]
1 | O=C(/C=C/Sc1ccccc1)c1ccccc1 | 106% (inactive) | 101% (inactive) | 100% (inactive) | 112% (inactive) | 94.6% (inactive) | 63.9% | 263% (inactive) | -15% (inactive) | 109% (inactive) | -1% (inactive) | 28.9% (inactive) | 14.1% (inactive) | -5.17% (inactive) | 103% (inactive) | -0.01 (inactive) | -13% (inactive) | 37.4% (inactive)
2 | CCN(CC)CCNC(=O)c1ccc(N)cc1 | 99.6% (inactive) | 106% (inactive) | 91.9% (inactive) | 89.4% (inactive) | 94.6% (inactive) | 63.2% | 1180% (inactive) | -6.68% (inactive) | 94.8% (inactive) | -2% (inactive) | -4.02% (inactive) | -0.67% (inactive) | 0.99% (inactive) | 94.2% (inactive) | -0.14 (inactive) | 21% (inactive) | 6.11% (inactive)
3 | C=C(C)C(=O)Nc1ccc(NC(C)C)cc1 | 104% (inactive) | 104% (inactive) | 97.6% (inactive) | 106% (inactive) | 101% (inactive) | 66% | 170% (inactive) | 9.63% (inactive) | 96.6% (inactive) | 4% (inactive) | 0.61% (inactive) | 19.3% (inactive) | -7.05% (inactive) | 95.1% (inactive) | -0.09 (inactive) | 0% (inactive) | -8.96% (inactive)
4 | CN(C)c1ccc(CNCCC(Cc2ccccc2)c2ccco2)cc1 (stereo unspecified) | 101% (inactive) | 93.5% (inactive) | 108% (inactive) | 89.4% (inactive) | 101% (inactive) | 58.2% | 31.1% (inactive) | 1.12% (inactive) | 92.3% (inactive) | -4% (inactive) | 9.55% (inactive) | -16.6% (inactive) | 2.43% (inactive) | 105% (inactive) | 0.17 (inactive) | 4% (inactive) | -5.68% (inactive)
5 | CCOc1cc2c3c(c1)C(C)=CC(C)(C)N3C(=O)C2=O | 95% (inactive) | 111% (inactive) | 103% (inactive) | 108% (inactive) | 102% (inactive) | 43.2% | 11.7% (active) | 35.1% (inactive) | 108% (inactive) | 0% (inactive) | 23% (inactive) | 51.5% (inactive) | -5.76% (inactive) | 101% (inactive) | -0.13 (inactive) | 4% (inactive) | -0.8% (inactive)
6 | O=C(Nc1ccccc1C(=O)N1CCCCCC1)c1ccccc1Cl | 103% (inactive) | 103% (inactive) | 94.9% (inactive) | 96.5% (inactive) | 102% (inactive) | 60.2% | 146% (inactive) | -10.3% (inactive) | 115% (inactive) | 4% (inactive) | -9.01% (inactive) | 26.6% (inactive) | -0.64% (inactive) | 100% (inactive) | -0.06 (inactive) | 7% (inactive) | 8.02% (inactive)
7 | CC(=O)c1cccc(NC(=O)N[C@@H](CC(C)C)C(=O)O)c1 | 104% (inactive) | 101% (inactive) | 104% (inactive) | 96.6% (inactive) | 104% (inactive) | 57.9% | 230% (inactive) | -9.79% (inactive) | 109% (inactive) | -2% (inactive) | -0.44% (inactive) | 17.6% (inactive) | -2.05% (inactive) | 99.2% (inactive) | 0.18 (inactive) | 6% (inactive) | 9.04% (inactive)
8 | O=c1c2ccccc2nc2n1CCCN2 | 103% (inactive) | 97.4% (inactive) | 111% (inactive) | 98.2% (inactive) | 103% (inactive) | 50.4% | 72.9% (active) | -7.25% (inactive) | 102% (inactive) | -1% (inactive) | -10.8% (inactive) | -9.42% (inactive) | -1.39% (inactive) | 102% (inactive) | -0.1 (inactive) | 2% (inactive) | -16.8% (inactive)
9 | CCOC(=O)C1=C(C)NC(C)=C(C(=O)OC)C1c1cccc([N+](=O)[O-])c1 (stereo unspecified) | 91.3% (inactive) | 124% (inactive) | 95.2% (inactive) | 85.3% (inactive) | 91.5% (inactive) | 63.3% | 200% (inactive) | 8.4% (inactive) | 104% (inactive) | 2% (inactive) | -11.6% (inactive) | 41.2% (inactive) | -3.09% (inactive) | 95.6% (inactive) | 0.12 (inactive) | 18% (inactive) | -1.64% (inactive)
10 | CC(C)=CC/C=C1\CCC(C(=O)O)C(C(=O)O)C1 (stereo unspecified) | 89.5% (inactive) | 123% (inactive) | 95.2% (inactive) | 81.4% (inactive) | 87.5% (inactive) | 63.2% | 160% (inactive) | -14.9% (inactive) | 91.6% (inactive) | 6% (inactive) | -0.75% (inactive) | -6.38% (inactive) | 1.64% (inactive) | 103% (inactive) | -0.35 (inactive) | 14% (inactive) | -2.46% (inactive)
11 | CC1(C)CC(CNCCC(c2ccc(F)cc2)c2ccco2)CCO1 (stereo unspecified) | 96.1% (inactive) | 110% (inactive) | 106% (inactive) | 82.5% (inactive) | 103% (inactive) | 93.3% | 272% (inactive) | 3.55% (inactive) | 87.8% (inactive) | 3% (inactive) | 4.87% (inactive) | 0.76% (inactive) | 5.44% (inactive) | 104% (inactive) | 0.12 (inactive) | 11% (inactive) | -4.09% (inactive)
12 | CSCCC(NC(=O)OC(C)(C)C)C(=O)Oc1ccc2c(=O)c(-c3ccc4c(c3)OCCO4)coc2c1 (stereo unspecified) | 95.9% (inactive) | 107% (inactive) | 94.8% (inactive) | 132% (inactive) | 102% (inactive) | 59.4% | 190% (inactive) | -1.79% (inactive) | 99.7% (inactive) | 2% (inactive) | 0.95% (inactive) | 3.81% (inactive) | -3.69% (inactive) | 100% (inactive) | -0.1 (inactive) | 1% (inactive) | 5.6% (inactive)
13 | CC(C)OC(=O)C1C2C=CC3(CN(CC4CCCO4)C(=O)C13)O2 (stereo unspecified) | 99.1% (inactive) | 104% (inactive) | 98.6% (inactive) | 117% (inactive) | 102% (inactive) | 58.9% | 152% (inactive) | -4.52% (inactive) | 100% (inactive) | 1% (inactive) | 1.99% (inactive) | -4.29% (inactive) | -0.97% (inactive) | 98% (inactive) | 0.19 (inactive) | 7% (inactive) | -16.8% (inactive)
14 | COCCOC(=O)C1=C(N)OC2=C(C(=O)CCC2)C1c1cccnc1 (stereo unspecified) | 105% (inactive) | 105% (inactive) | 100% (inactive) | 89.4% (inactive) | 101% (inactive) | 59.9% | 89.9% (inactive) | -5.64% (inactive) | 99.2% (inactive) | 2% (inactive) | -2.38% (inactive) | 4.01% (inactive) | 0.7% (inactive) | 99.3% (inactive) | -0.1 (inactive) | -4% (inactive) | 7.09% (inactive)
15 | Cc1ccc(CN2CCN(CCCc3ccccc3)CC2CCO)cc1 (stereo unspecified) | 103% (inactive) | 104% (inactive) | 106% (inactive) | 97.3% (inactive) | 104% (inactive) | 62.7% | 219% (inactive) | 7.85% (inactive) | 106% (inactive) | 1% (inactive) | 9.66% (inactive) | 30.3% (inactive) | -5.49% (inactive) | 102% (inactive) | -0.01 (inactive) | -8% (inactive) | 10% (inactive)
16 | CCCCCCC(=O)N(O)C1CC(=O)N(Cc2ccccc2)C1=O (stereo unspecified) | 106% (inactive) | 101% (inactive) | 107% (inactive) | 94% (inactive) | 101% (inactive) | 59.7% | 191% (inactive) | -0.45% (inactive) | 103% (inactive) | 1% (inactive) | -3.98% (inactive) | 6.86% (inactive) | 0.52% (inactive) | 100% (inactive) | -0.01 (inactive) | 9% (inactive) | -4.64% (inactive)
17 | CC(C)c1ccc(OCc2ccc(C(=O)O)o2)cc1 | 105% (inactive) | 102% (inactive) | 109% (inactive) | 91.5% (inactive) | 93.7% (inactive) | 87.7% | 313% (inactive) | 11% (inactive) | 107% (inactive) | 15% (inactive) | 5.55% (inactive) | 2.53% (inactive) | 13.4% (inactive) | 98.3% (inactive) | -0.16 (inactive) | 2% (inactive) | -7.5% (inactive)
18 | Cc1ccc(/C(=C\CN2CCCC2)c2ccccn2)cc1 | 107% (inactive) | 104% (inactive) | 108% (inactive) | 88.2% (inactive) | 100% (inactive) | 57.7% | 146% (inactive) | 12.3% (inactive) | 106% (inactive) | 1% (inactive) | 7.2% (inactive) | -9.23% (inactive) | 0.97% (inactive) | 108% (inactive) | 0.01 (inactive) | -16% (inactive) | -19.2% (inactive)
